Assay results published in PubChem BioAssay AID1159580 (chemical genetic matrix, 2015).
Out of some 5,500 compounds screened, about 2,000 (36%) were called active. Roughly 18% stayed inconclusive and do not appear here. The list shows a part of the results. Unmarked numbers belong to inactive results. Rule as the data show it: active = normalized growth mostly below about 0.91 (no sharp cut-off); inconclusive = no clear call, values can overlap the other calls; inactive = mostly above about 0.92.

Assay: chemical genetic growth profiling, strain panel (AID 1159580);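 also: tested at 20 µM; growth read once vehicle control cultures reached saturation at 30 °C; 1 = growth at the plate median or of vehicle wells; lower values mean less growth of the strain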
Conditions: S. cerevisiae deletion strains, growth OD
[1] = locus YDL101C, strain DUN1, hits give low values
[2] = locus YHR030C, strain SLT2, hits give low values
[3] = locus YAL013W, strain DEP1, hits give low values
[4] = locus YBR229C, strain ROT2, hits give low values
[5] = locus YDL134C, strain PPH21, hits give low values
[6] = locus YDR150W, strain NUM1, hits give low values
[7] = locus YEL061C, strain CIN8, hits give low values
[8] = locus YGR078C, strain PAC10, hits give low values
[9] = locus YHR087W, strain rtc3, hits give low values
[10] = locus YJR043C, strain POL32, hits give low values
[11] = locus YJR075W, strain HOC1, hits give low values
[12] = locus YLR039C, strain RIC1, hits give low values
[13] = locus YLR058C, strain SHM2 (second series), hits give low values
[14] = locus YLR085C, strain ARP6, hits give low values
[15] = locus YLR262C, strain YPT6, hits give low values
[16] = locus YML094W, strain GIM5, hits give low values
[17] = locus YMR219W, strain ESC1, hits give low values
[18] = locus YMR263W, strain SAP30, hits give low values
[19] = locus YMR307W, strain GAS1, hits give low values
[20] = locus YNL128W, strain TEP1, hits give low values
[21] = locus YNL153C, strain GIM3, hits give low values
[22] = locus YNL298W, strain CLA4 (second series), hits give low values
[23] = locus YNL322C, strain KRE1, hits give low values
[24] = locus YNR030W, strain Alg12, hits give low values
[25] = locus YPL055C, strain LGE1, hits give low values
[26] = locus YPL241C, strain CIN2, hits give low values
[27] = locus YPR135W, strain CTF4, hits give low values

O=C(Nc1cccc2ccccc12)c1ccccc1O
normalized growth (locus YAR019C, strain CDC15, hits give low values): 0.848 (active)
normalized growth (locus YBL105C, strain PKC1, hits give low values): 0.862 (active)
normalized growth (locus YBR135W, strain CKS1, hits give low values): 0.85 (active)
normalized growth (locus YBR136W, strain MEC1, hits give low values): 0.834 (active)
normalized growth (locus YBR160W, strain CDC28, hits give low values): 0.872 (active)
normalized growth (locus YDL017W, strain CDC7, hits give low values): 0.866 (active)
normalized growth (locus YDL028C, strain MPS1, hits give low values): 0.816 (active)
normalized growth [1]: 0.93
normalized growth (locus YDL108W, strain KIN28, hits give low values): 0.827 (active)
normalized growth (locus YDL132W, strain cdc53, hits give low values): 0.834 (active)
normalized growth (locus YDL214C, strain PRR2, hits give low values): 0.563 (active)
normalized growth (locus YDR052C, strain DBF4, hits give low values): 0.83 (active)
normalized growth (locus YDR054C, strain cdc34, hits give low values): 0.842 (active)
normalized growth (locus YDR226W, strain ADK1, hits give low values): 0.856 (active)
normalized growth (locus YDR477W, strain SNF1, hits give low values): 0.563 (active)
normalized growth (locus YER123W, strain YCK3, hits give low values): 0.432 (active)
normalized growth (locus YER133W, strain GLC7, hits give low values): 0.524 (active)
normalized growth (locus YFL009W, strain cdc4, hits give low values): 0.837 (active)
normalized growth (locus YFL029C, strain CAK1, hits give low values): 0.845 (active)
normalized growth (locus YFR003C, strain YPI1, hits give low values): 0.854 (active)
normalized growth (locus YFR019W, strain FAB1, hits give low values): 0.781
normalized growth (locus YFR028C, strain CDC14, hits give low values): 0.846 (active)
normalized growth (locus YGR040W, strain KSS1, hits give low values): 0.557 (active)
normalized growth (locus YGR052W, strain FMP48, hits give low values): 0.556 (active)
normalized growth (locus YGR092W, strain DBF2, hits give low values): 0.324 (active)
normalized growth [2]: 0.505 (active)
normalized growth (locus YHR079C, strain IRE1, hits give low values): 0.405 (active)
normalized growth (locus YHR082C, strain KSP1, hits give low values): 0.576 (active)
normalized growth (locus YHR205W, strain SCH9, hits give low values): 0.687
normalized growth (locus YIL147C, strain SLN1, hits give low values): 0.831 (active)
normalized growth (locus YJL095W, strain BCK1, hits give low values): 0.488 (active)
normalized growth (locus YJL128C, strain PBS2, hits give low values): 0.823
normalized growth (locus YJL157C, strain FAR1, hits give low values): 0.492 (active)
normalized growth (locus YJR016C, strain ILV3, hits give low values): 0.852 (active)
normalized growth (locus YJR066W, strain TOR1 (second series), hits give low values): 0.645
normalized growth (locus YJR066W, strain TOR1, hits give low values): 0.479 (active)
normalized growth (locus YKL048C, strain ELM1, hits give low values): 0.768 (active)
normalized growth (locus YKL067W, strain YNK1, hits give low values): 0.555 (active)
normalized growth (locus YKL101W, strain HSL1, hits give low values): 0.585 (active)
normalized growth (locus YKL193C, strain SDS22, hits give low values): 0.843 (active)
normalized growth (locus YKL203C, strain TOR2, hits give low values): 0.572 (active)
normalized growth (locus YLR113W, strain HOG1, hits give low values): 0.327 (active)
normalized growth (locus YLR133W, strain CKI1, hits give low values): 0.595 (active)
normalized growth (locus YLR403W, strain SFP1, hits give low values): 0.552 (active)
normalized growth (locus YML070W, strain DAK1, hits give low values): 0.519 (active)
normalized growth (locus YMR001C, strain CDC5, hits give low values): 0.838 (active)
normalized growth (locus YMR205C, strain PFK2 (second series), hits give low values): 0.53 (active)
normalized growth (locus YMR277W, strain FCP1, hits give low values): 0.839 (active)
normalized growth (locus YNL006W, strain LST8, hits give low values): 0.858 (active)
normalized growth (locus YNL020C, strain ARK1, hits give low values): 0.529 (active)
normalized growth (locus YNL161W, strain CBK1, hits give low values): 0.864 (active)
normalized growth (locus YNL183C, strain NPR1, hits give low values): 0.443 (active)
normalized growth (locus YNL207W, strain RIO2, hits give low values): 0.834 (active)
normalized growth (locus YNL222W, strain SSU72, hits give low values): 0.847 (active)
normalized growth (locus YNL307C, strain MCK1 (second series), hits give low values): 0.571 (active)
normalized growth (locus YOL078W, strain AVO1, hits give low values): 0.847 (active)
normalized growth (locus YOL136C, strain PFK27, hits give low values): 0.533 (active)
normalized growth (locus YOR061W, strain CKA2, hits give low values): 0.608 (active)
normalized growth (locus YOR119C, strain RIO1, hits give low values): 0.549 (active)
normalized growth (locus YOR231W, strain MKK1, hits give low values): 0.426 (active)
normalized growth (locus YOR329C, strain SCD5, hits give low values): 0.857 (active)
normalized growth (locus YPL031C, strain PHO85, hits give low values): 0.526 (active)
normalized growth (locus YPL153C, strain RAD53, hits give low values): 0.52 (active)
normalized growth (locus YPL204W, strain HRR25, hits give low values): 0.52 (active)
normalized growth (locus YPL209C, strain IPL1, hits give low values): 0.86 (active)
normalized growth (locus YPL256C, strain CLN2, hits give low values): 0.547 (active)
normalized growth (locus YPR025C, strain CCL1, hits give low values): 0.855 (active)
normalized growth (locus YPR106W, strain ISR1, hits give low values): 0.896
normalized growth (locus YPR111W, strain DBF20, hits give low values): 0.884
normalized growth (strain NNK1, hits give low values): 0.87 (active)
normalized growth (strain TSCII, hits give low values): 0.833 (active)

O=C(Nc1ccccc1)Nc1ccc(C(F)(F)F)cc1Br
normalized growth [3]: 0.968
normalized growth [4]: 0.985
normalized growth [1]: 1.04
normalized growth [5]: 0.967
normalized growth [6]: 0.957
normalized growth [7]: 0.981
normalized growth [8]: 0.948
normalized growth [2]: 0.749
normalized growth [9]: 0.941
normalized growth (locus YJL187C, strain SWE1, hits give low values): 0.943
normalized growth [10]: 0.926
normalized growth [11]: 0.906
normalized growth [12]: 0.843
normalized growth [13]: 0.969
normalized growth [14]: 0.728 (active)
normalized growth [15]: 0.948
normalized growth [16]: 0.957
normalized growth [17]: 0.99
normalized growth [18]: 0.917
normalized growth [19]: 0.54 (active)
normalized growth [20]: 0.957
normalized growth [21]: 0.979
normalized growth [22]: 0.799 (active)
normalized growth [23]: 0.995
normalized growth [24]: 0.887
normalized growth (locus YOL006C, strain TOP1, hits give low values): 0.722 (active)
normalized growth [25]: 0.842
normalized growth [26]: 0.885
normalized growth [27]: 0.878

CC(=O)Nc1ccc(C(F)(F)F)cc1Br
normalized growth [3]: 1
normalized growth [4]: 1.01
normalized growth [1]: 0.979
normalized growth [5]: 0.98
normalized growth [6]: 0.862
normalized growth [7]: 0.967
normalized growth [8]: 0.993
normalized growth [2]: 0.896
normalized growth [9]: 1.05
normalized growth [10]: 0.932
normalized growth [11]: 0.99
normalized growth [12]: 1
normalized growth [13]: 0.972
normalized growth [14]: 0.933
normalized growth [15]: 1
normalized growth [16]: 0.996
normalized growth [17]: 0.999
normalized growth [18]: 0.965
normalized growth [19]: 1.06
normalized growth [20]: 0.964
normalized growth [21]: 0.994
normalized growth [22]: 0.957
normalized growth [23]: 0.989
normalized growth [24]: 0.993
normalized growth [25]: 1.05
normalized growth [26]: 1
normalized growth [27]: 0.897

NC(=NCCCC(N)C(=O)O)N[N+](=O)[O-] (stereo not given)
normalized growth (locus YAL040C, strain CLN3, hits give low values): 0.999
normalized growth (locus YCL061C, strain MRC1 (second series), hits give low values): 1
normalized growth (locus YDR363W, strain ESC2, hits give low values): 1.03
normalized growth (locus YER002W, strain NOP16, hits give low values): 1
normalized growth (locus YGR229C, strain SMI1, hits give low values): 1.02
normalized growth [11]: 1.02
normalized growth [18]: 1
normalized growth [19]: 1
normalized growth [20]: 1.02
normalized growth (locus YNL175C, strain NOP13, hits give low values): 1
normalized growth (locus YNL197C, strain WHI3, hits give low values): 1.01
normalized growth (locus YNL224C, strain SQS1, hits give low values): 1.01
normalized growth (locus YOR083W, strain WHI5 (second series), hits give low values): 1.02
